Calls of active or inactive are those of the source. Unless noted, the rule behind the calls is not given here.
What was measured:
[1] = compounds binding Alexa647 anti-His antibody – biochemical, small-molecule microarray, 635 nm fluorescence, artefact control for SMM control protein annotation, primary screen (AID 1128); settings: higher = more signal;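 note: score merges feature fluorescence with signal-to-noise for each printed compound spot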
[2] = system: Human papillomavirus type 1a E7 protein (residues 1-88); assay: HPV1a E7 small-molecule binders, primary screen, biochemical, small-molecule microarray, residues 1-88, 635 nm (AID 1129); settings: small-molecule microarray binding, fluorescence 635 nm; higher = more signal
[3] = molecular target: Focal adhesion kinase 1 (Homo sapiens) (UniProt Q05397); assay: PTK2 protein binding on printed compound slides – biochemical, small-molecule microarray, 635/667 nm fluorescence, BSA, DTT, primary screen (AID 1130); settings: 635 nm fluorescence, higher = more signal;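 note: composite of spot emission at 667 nm and signal to noise over triplicate slides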
Sequence of Focal adhesion kinase 1 (Homo sapiens) (Q05397 whole entry, looked up): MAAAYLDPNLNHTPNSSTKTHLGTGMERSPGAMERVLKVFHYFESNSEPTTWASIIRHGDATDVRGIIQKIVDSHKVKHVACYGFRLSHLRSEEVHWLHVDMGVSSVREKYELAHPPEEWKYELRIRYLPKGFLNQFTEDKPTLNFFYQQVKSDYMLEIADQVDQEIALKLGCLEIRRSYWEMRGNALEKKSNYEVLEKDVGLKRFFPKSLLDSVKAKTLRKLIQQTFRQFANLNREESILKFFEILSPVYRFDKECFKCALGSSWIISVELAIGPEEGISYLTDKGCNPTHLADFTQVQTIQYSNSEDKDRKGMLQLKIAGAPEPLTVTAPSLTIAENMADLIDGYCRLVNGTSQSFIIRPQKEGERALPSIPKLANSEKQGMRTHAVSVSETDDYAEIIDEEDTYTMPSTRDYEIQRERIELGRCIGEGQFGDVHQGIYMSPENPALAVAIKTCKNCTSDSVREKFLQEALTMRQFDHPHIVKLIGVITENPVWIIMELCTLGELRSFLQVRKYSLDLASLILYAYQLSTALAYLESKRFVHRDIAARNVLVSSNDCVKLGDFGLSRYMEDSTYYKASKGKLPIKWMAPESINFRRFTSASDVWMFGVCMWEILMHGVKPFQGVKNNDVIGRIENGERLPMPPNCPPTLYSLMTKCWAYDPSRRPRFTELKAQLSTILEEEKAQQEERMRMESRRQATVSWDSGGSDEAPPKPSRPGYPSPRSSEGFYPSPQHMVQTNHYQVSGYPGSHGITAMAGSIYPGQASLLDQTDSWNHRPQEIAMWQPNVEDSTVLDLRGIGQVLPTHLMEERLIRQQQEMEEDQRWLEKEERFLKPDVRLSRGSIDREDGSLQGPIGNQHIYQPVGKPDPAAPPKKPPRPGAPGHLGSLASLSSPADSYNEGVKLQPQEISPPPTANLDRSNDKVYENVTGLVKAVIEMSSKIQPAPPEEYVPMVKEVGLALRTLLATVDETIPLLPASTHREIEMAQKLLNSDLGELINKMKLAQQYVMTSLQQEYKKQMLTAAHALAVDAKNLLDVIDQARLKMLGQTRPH

[4] = system: Fibrinogen (Alexa647-labelled); assay: Alexa647-fibrinogen binding to printed small molecules – biochemical, small-molecule microarray, 635/667 nm fluorescence, artefact control for SMM control-protein annotation, profiling panel (AID 1131); settings: fibrinogen-A647 binding fluorescence, higher = more signal;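 note: z-score merges 667 nm fluorescence with per-spot signal-to-noise over triplicate slides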
[5] = molecular target: Follistatin (Homo sapiens) (UniProt P19883); assay: FST protein binding to printed compounds – biochemical, small-molecule microarray, 635/667 nm fluorescence, primary screen (AID 1132); settings: 635 nm fluorescence, higher = more signal
Sequence of Follistatin (Homo sapiens) (P19883 whole entry, looked up): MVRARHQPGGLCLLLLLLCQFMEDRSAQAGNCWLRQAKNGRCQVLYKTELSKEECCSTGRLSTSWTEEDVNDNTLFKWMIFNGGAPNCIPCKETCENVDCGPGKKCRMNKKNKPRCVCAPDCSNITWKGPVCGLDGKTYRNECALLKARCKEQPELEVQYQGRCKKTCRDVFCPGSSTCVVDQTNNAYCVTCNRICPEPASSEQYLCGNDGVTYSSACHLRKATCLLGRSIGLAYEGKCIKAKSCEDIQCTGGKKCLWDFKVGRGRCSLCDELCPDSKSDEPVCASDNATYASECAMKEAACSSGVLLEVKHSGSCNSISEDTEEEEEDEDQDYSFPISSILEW

[6] = molecular target: Fibroblast growth factor 2 (Homo sapiens) (UniProt P09038); assay: basic fibroblast growth factor binding to printed compounds – biochemical, small-molecule microarray, 635/667 nm fluorescence, primary screen (AID 1133); settings: FGF2, fluorescence 635/667, higher = more signal
Sequence of Fibroblast growth factor 2 (Homo sapiens) (P09038 whole entry, looked up): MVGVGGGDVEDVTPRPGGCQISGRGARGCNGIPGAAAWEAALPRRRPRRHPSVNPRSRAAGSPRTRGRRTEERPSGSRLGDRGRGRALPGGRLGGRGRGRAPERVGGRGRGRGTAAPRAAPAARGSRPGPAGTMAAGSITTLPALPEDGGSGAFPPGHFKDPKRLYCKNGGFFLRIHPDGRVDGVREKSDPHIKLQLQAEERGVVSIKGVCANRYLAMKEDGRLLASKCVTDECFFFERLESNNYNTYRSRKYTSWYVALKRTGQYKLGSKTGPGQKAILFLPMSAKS

[7] = JC-1 mitochondrial potential readout, lung cancer cells – cell-based, A549, JC-1 fluorescence, basal, 24 h, 100 nL, profiling panel (AID 1138); settings: higher = more signal;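 note: A549 lung adenocarcinoma cells under basal conditions with no added stimulus; test concentration not given here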
Lefty1 = Lefty1 protein binding to printed compounds – biochemical, small-molecule microarray, 635/667 nm fluorescence, primary screen (AID 1139); settings: fluorescence 635/667, higher = more signal
[8] = system: wheat germ agglutinin (Triticum aestivum), Alexa647-labelled; assay: Alexa647-WGA lectin binding to printed small molecules – biochemical, small-molecule microarray, 635/667 nm fluorescence, artefact control for SMM control-protein annotation, profiling panel (AID 1140); settings: WGA-A647 binding, 635 nm fluorescence, higher = more signal;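 note: score merges 667 nm feature emission with signal to noise over triplicate slides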
[9] = molecular target: Luciferin 4-monooxygenase (Photinus pyralis) (UniProt P08659); assay: inhibition of purified Photinus pyralis luciferase – biochemical, luminescence, purified enzyme, 2006 set, primary screen (AID 1141); settings: purified firefly luciferase, SteadyGlo luminescence, 30 min; higher = more signal, called active from +8 up or from −8 down;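 note: cell-free assay with purified firefly luciferase at 100 ng per well in PBS; test concentration not given here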
Sequence of Luciferin 4-monooxygenase (Photinus pyralis) (P08659 whole entry, looked up): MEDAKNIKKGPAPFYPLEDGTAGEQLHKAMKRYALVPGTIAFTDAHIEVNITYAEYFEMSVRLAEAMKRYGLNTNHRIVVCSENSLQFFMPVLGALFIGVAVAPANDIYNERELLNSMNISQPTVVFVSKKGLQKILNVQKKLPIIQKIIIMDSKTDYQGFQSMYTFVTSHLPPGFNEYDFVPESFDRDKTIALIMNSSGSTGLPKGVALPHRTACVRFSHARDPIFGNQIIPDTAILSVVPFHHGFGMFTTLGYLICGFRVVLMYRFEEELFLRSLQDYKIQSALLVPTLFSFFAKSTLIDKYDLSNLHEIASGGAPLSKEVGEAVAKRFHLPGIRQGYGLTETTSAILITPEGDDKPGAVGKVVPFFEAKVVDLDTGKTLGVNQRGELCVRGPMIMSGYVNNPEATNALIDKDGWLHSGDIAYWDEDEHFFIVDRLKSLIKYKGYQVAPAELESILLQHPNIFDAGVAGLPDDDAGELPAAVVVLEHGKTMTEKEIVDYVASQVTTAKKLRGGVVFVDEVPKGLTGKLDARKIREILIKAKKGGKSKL

[10] = system: Wnt5a (protein binding on small-molecule microarray); assay: small molecules binding Wnt5a protein – biophysical, small-molecule microarray, 635/667 nm fluorescence, primary screen (AID 1142); settings: 635 nm fluorescence, higher = more signal;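 note: fluorescence read at 667 nm with signal to noise per printed feature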
[11] = ATP-based viability of Huh7 replicon cells – cell-based, CellTiter-Glo luminescence, basal, 48 h, cytotoxicity control for HCV replication inhibitor project, primary screen (AID 1143); settings: higher = more signal, called active from +8 up or from −8 down;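 note: Huh7 hepatoma cells carrying a hepatitis C replication reporter with no stimulus; test concentration not given here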
[12] = Pseudomonas biofilm growth suppression – PAO1 strain, BacTiter-Glo luminescence, LB-PBS, primary screen (AID 1144); settings: P. aeruginosa PAO1 biofilm, 12 h, higher = more signal
[13] = basal CRE-LacZ reporter activity in PC12 – cell-based, unstimulated, primary screen (AID 1145); settings: no forskolin, luminescence, 4.5 h, higher = more signal, called active from +8 up or from −8 down
[14] = forskolin-driven CRE-LacZ activity in PC12 – cell-based, CRE-LacZ reporter, forskolin-stimulated, primary screen (AID 1146); settings: luminescence, 4.5 h, higher = more signal, called active from +8 up or from −8 down;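 note: PC12 cells with 6xCRE LacZ reporter stimulated by forskolin 10 µM; beta-galactosidase reporter signal reflecting CREB driven transcription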
[15] = molecular target: Streptavidin (Streptomyces avidinii) (UniProt P22629); assay: compounds binding control protein streptavidin – biophysical, small-molecule microarray, 635/667 nm fluorescence, artefact control for SMM compound annotation, primary screen (AID 1147); settings: higher = more signal;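 note: signal reflects streptavidin binding to arrayed compounds as a control protein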
Sequence of Streptavidin (Streptomyces avidinii) (P22629 whole entry, looked up): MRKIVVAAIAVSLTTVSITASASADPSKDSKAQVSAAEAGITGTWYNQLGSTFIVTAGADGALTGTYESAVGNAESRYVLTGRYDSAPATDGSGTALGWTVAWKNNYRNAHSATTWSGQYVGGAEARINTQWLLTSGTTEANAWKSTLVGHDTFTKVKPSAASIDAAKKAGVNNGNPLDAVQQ

[16] = probe aInhba binding on compound microarray – biochemical, small-molecule microarray, 635/667 nm fluorescence, primary screen (AID 1148); settings: higher = more signal;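 note: score merges 667nm spot fluorescence with signal-to-noise for antibody binding to printed compounds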
Torsin-1A (Homo sapiens) [17] = molecular target: Torsin-1A (Homo sapiens) (UniProt O14656); assay: TOR1A wild-type binding on microarray – cell lysate, small-molecule microarray, lysate, 635/667 nm, primary screen (AID 1149); settings: COS7 hTOR1A-WT lysate, 635 nm fluorescence, higher = more signal
Sequence of Torsin-1A (Homo sapiens) (O14656 whole entry, looked up): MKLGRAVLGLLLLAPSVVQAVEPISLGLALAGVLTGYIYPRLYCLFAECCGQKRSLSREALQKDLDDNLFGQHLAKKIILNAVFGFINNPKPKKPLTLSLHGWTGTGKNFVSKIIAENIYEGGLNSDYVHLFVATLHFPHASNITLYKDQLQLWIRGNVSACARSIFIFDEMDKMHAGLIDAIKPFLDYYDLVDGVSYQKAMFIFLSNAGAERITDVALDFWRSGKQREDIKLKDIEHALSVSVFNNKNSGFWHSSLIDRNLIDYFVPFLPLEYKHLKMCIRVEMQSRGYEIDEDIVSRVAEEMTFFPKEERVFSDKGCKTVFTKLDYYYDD

Torsin-1A (Homo sapiens) [18] = molecular target: Torsin-1A (Homo sapiens) (UniProt O14656); assay: torsin A mutant lysate binding on microarrays – cell lysate, small-molecule microarray, COS7 lysate, 635/667 nm fluorescence, primary screen (AID 1150); settings: COS7 hTOR1A mutant lysate, 635 nm fluorescence, higher = more signal;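 note: score pools 667 nm emission and signal to noise measuring lysate protein binding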
[19] = system: Sonic hedgehog protein (Shh); assay: Sonic hedgehog microarray binding compounds – biochemical, small-molecule microarray, 635/667 nm fluorescence, primary screen (AID 1151); settings: 635 nm fluorescence, higher = more signal;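 note: Shh protein binding to compounds spotted on small-molecule microarray slides; score combines spot fluorescence intensity with signal-to-noise across triplicate slides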

Structure (SMILES)	composite z-score [1]	composite z-score [2]	composite z-score [3]	composite z-score [4]	composite z-score [5]	composite z-score [6]	z-score [7]	composite z-score (Lefty1)	composite z-score [8]	z-score [9]	composite z-score [10]	z-score [11]	z-score [12]	z-score [13]	z-score [14]	composite z-score [15]	composite z-score [16]	composite z-score (Torsin-1A (Homo sapiens) [17])	composite z-score (Torsin-1A (Homo sapiens) [18])	composite z-score [19]
CN(C)CCCN1C(=O)[C@@]2(c3ccc([N+](=O)[O-])cc3)CC(=O)N(CC34CC5CC(CC(C5)C3)C4)[C@@H]2c2ccc(CO)cc21	1.98	-0.0813	-0.117	0.926	0.203	-0.112	1.72	0.13	0.354	-0.701 (inactive)	-0.199	0.278 (inactive)	0.878 (inactive)	-0.0259 (inactive)	-0.598 (inactive)	-0.472	-0.0963	-0.524	-0.17	0.0109
CCOc1cc(C(O)C2C=CC3C(=O)N(C4CCCCC4)C(=O)C3N2Nc2ccc(OC)cc2)ccc1O (stereo not given)	0.675	1.19	0.903	0.705	0.846	-0.0785	0.786	0.225	0.686	-0.0537 (inactive)	0.0751	-1.26 (inactive)	-0.855 (inactive)	0.276 (inactive)	-1.51 (inactive)	1.43	0.0808	0.705	1.17	-0.207
CC(C)CN1C(=O)[C@@]2(Cc3ccccc31)c1ccccc1C(=O)N(Cc1ccccc1C(F)(F)F)[C@H]2c1ccc(CO)cc1	-0.372	-1.18	-0.315	-0.921	-0.596	-0.425	0.39	0.636	-0.0876	1.11 (inactive)	-0.331	-2.54 (inactive)	-1.53 (inactive)	0.0655 (inactive)	-0.416 (inactive)	-0.0961	-0.182	-2.38	-0.727	-0.875
C=C1C2CC3C(=C4C(CO[C@@H]4[C@H]4CCCN4S(=O)(=O)c4ccccc4[N+](=O)[O-])C4C(=O)N(C)C(=O)C34)CC2C(=O)N1C (stereo not given in full)	-0.382	0.128	0.0722	0.412	0.482	0.425	0.225	0.218	0.337	0.101 (inactive)	-0.0541	0.985 (inactive)	0.283 (inactive)	3.21 (inactive)	0.769 (inactive)	-0.207	-0.101	0.942	0.107	0.832
O=C1C[C@@](C(=O)NCC(F)(F)F)(c2ccc([N+](=O)[O-])cc2)[C@@H](c2ccc(CO)cc2)N1C1CCCCC1	2.22	1.22	0.847	0.956	1.47	1.28	0.0267	0.761	0.861	0.414 (inactive)	0.247	-1.97 (inactive)	0.0325 (inactive)	0.854 (inactive)	-0.369 (inactive)	0.579	0.101	1.36	1.57	1.22
CON(C)C(=O)C=C1C[C@@H](c2cccc(Cl)c2)O[C@@H](c2cccc(Cl)c2)O1	1.15	0.878	0.441	0.472	0.412	0.372	3.69	0.669	0.462	-0.344 (inactive)	-0.124	-3.94 (inactive)	0.875 (inactive)	0.481 (inactive)	-1.07 (inactive)	2.55	-0.183	0.643	0.124	0.774
O=C1O[C@@H](c2ccccc2)[C@@H](c2ccccc2)N2[C@@H](c3ccc(O)cc3)[C@]3(C(=O)Nc4ccc(C#CCCO)cc43)[C@@H](C(=O)NC[C@H](O)c3ccccc3)[C@H]12	0.206	-0.386	-0.141	-1.38	-0.162	-1.11	-1.57	0.0328	1.12	0.411 (inactive)	-0.738	0.058 (inactive)	0.142 (inactive)	-1.15 (inactive)	-0.869 (inactive)	-0.791	-0.128	-0.664	0.229	0.304
CC[C@@H]1[C@H]2C3C(=O)N(CC)C(=O)C3CC(=O)[C@H]2[C@H](c2ccc(C)cc2)N1S(=O)(=O)c1ccc(C)cc1 (stereo not given in full)	0.733	1.1	0.213	0.142	0.532	0.087	1.18	0.201	0.676	0.497 (inactive)	0.163	-2.9 (inactive)	0.394 (inactive)	-0.77 (inactive)	-0.878 (inactive)	1.4	-0.0986	-0.343	0.112	0.514
CC(C)CCC[C@@H](C)[C@H]1CC[C@@]2(C)C3=C(CC[C@]12C)[C@@]1(C)CC[C@H](OC(=O)c2ccc(Br)cc2)C(C)(C)C1CC3 (stereo not given in full)	-0.242	0.595	-0.172	0.487	0.485	0.508	0.367	0.573	0.538	-1.28 (inactive)	0.119	-1.17 (inactive)	-0.784 (inactive)	0.21 (inactive)	0.168 (inactive)	0.0916	0.054	0.276	0.409	0.384
C=CCN1C(=O)[C@@]2(CCC(=O)OC(C)(C)C)N=C(c3ccc(OCCCO)cc3)O[C@H]2c2ccccc21	2.33	0.909	1.54	0.652	1.23	0.898	-0.758	0.319	0.525	-4.58 (inactive)	0.228	-4.68 (inactive)	0.324 (inactive)	0.573 (inactive)	-2.25 (inactive)	0.57	0.0588	-0.0862	0.0147	0.832
